# The full data set covers some 8,800 targets. This sample favours those with a hit. About 0.5% of all pairs of compound and target were hits. Unmarked numbers belong to inactive results.
# Compound: O=C(CCCCCCC(=O)Nc1ccccc1)NO [vorinostat]
# Experiment: log2 fold change, soluble protein after heating vs DMSO (PISA); higher = thermal stabilisation; K562 lysate, 10 uM; active = over 0.2 and 3.5 SD of the protein, either way, in both replicates (recomputed)
# In short: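 Dounce homogenisation of K562 pellets in PBS pH 7.4 with 1 mM MgCl2 produced a crude extract, used at 1 mg/mL protein. Exposure to 10 μM compound lasted 30 min, and aliquots were then heated for 3 min across 48°C-58°C, pooled and brought to 0.5% NP-40 at 4°C. The supernatant after 21,000xg for 90 min was quantified by TMTpro 16plex LC-MS/MS with channel sums equalised. Duplicate values are given as log-two fold change in thermal stability relative to solvent controls.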
# Sequence of UniProt P52630 (P52630 whole entry, looked up): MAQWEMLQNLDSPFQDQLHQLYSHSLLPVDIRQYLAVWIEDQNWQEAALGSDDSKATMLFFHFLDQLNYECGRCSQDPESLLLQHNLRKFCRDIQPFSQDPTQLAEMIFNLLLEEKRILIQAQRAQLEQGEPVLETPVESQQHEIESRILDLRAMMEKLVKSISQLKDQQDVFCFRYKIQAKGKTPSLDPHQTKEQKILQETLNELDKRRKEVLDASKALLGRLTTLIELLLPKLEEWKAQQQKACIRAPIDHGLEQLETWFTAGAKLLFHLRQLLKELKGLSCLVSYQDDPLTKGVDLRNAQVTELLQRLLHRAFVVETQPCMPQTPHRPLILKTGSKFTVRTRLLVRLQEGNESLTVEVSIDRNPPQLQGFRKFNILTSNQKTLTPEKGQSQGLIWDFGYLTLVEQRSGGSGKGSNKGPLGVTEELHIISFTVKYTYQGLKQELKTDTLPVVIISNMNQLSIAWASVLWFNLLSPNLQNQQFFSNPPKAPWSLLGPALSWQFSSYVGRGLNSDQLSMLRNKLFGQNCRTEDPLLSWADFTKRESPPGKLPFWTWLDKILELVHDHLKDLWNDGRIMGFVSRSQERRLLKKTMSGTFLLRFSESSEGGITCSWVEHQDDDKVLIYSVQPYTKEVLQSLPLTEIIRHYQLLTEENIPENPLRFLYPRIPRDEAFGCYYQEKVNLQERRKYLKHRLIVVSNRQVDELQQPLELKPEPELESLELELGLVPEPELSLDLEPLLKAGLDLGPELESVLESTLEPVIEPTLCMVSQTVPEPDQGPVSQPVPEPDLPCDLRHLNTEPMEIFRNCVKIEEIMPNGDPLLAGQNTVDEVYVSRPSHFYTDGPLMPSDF
# Sequence of UniProt Q8NEM2 (Q8NEM2 whole entry, looked up): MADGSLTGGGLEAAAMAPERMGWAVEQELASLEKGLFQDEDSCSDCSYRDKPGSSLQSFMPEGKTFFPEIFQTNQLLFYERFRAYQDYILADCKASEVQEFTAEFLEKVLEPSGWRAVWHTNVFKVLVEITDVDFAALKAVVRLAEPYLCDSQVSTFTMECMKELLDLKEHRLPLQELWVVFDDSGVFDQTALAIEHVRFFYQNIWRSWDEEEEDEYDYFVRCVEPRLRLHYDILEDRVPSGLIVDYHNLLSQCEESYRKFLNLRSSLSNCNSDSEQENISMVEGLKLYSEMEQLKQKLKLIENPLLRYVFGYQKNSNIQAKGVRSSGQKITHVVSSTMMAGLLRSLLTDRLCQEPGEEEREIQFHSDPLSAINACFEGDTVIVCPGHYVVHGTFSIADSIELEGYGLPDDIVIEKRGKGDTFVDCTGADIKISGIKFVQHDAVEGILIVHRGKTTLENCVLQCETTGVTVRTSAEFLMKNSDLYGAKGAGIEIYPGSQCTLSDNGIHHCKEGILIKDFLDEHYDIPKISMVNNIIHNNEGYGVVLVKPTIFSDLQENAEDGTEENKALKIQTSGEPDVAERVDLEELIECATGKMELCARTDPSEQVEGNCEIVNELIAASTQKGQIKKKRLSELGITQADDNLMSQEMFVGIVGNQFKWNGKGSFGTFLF
# Sequence of UniProt Q9UJZ1 (Q9UJZ1 whole entry, looked up): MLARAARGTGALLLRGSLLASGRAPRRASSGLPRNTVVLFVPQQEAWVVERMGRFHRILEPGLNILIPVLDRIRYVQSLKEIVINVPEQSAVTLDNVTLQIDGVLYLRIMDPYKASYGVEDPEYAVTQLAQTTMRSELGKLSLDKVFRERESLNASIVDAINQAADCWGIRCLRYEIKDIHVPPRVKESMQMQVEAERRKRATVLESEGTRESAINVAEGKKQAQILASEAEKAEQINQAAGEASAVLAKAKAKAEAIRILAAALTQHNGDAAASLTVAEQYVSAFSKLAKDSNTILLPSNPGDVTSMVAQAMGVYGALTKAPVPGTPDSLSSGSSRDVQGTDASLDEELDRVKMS
# Sequence of UniProt Q92540 (Q92540 whole entry, looked up): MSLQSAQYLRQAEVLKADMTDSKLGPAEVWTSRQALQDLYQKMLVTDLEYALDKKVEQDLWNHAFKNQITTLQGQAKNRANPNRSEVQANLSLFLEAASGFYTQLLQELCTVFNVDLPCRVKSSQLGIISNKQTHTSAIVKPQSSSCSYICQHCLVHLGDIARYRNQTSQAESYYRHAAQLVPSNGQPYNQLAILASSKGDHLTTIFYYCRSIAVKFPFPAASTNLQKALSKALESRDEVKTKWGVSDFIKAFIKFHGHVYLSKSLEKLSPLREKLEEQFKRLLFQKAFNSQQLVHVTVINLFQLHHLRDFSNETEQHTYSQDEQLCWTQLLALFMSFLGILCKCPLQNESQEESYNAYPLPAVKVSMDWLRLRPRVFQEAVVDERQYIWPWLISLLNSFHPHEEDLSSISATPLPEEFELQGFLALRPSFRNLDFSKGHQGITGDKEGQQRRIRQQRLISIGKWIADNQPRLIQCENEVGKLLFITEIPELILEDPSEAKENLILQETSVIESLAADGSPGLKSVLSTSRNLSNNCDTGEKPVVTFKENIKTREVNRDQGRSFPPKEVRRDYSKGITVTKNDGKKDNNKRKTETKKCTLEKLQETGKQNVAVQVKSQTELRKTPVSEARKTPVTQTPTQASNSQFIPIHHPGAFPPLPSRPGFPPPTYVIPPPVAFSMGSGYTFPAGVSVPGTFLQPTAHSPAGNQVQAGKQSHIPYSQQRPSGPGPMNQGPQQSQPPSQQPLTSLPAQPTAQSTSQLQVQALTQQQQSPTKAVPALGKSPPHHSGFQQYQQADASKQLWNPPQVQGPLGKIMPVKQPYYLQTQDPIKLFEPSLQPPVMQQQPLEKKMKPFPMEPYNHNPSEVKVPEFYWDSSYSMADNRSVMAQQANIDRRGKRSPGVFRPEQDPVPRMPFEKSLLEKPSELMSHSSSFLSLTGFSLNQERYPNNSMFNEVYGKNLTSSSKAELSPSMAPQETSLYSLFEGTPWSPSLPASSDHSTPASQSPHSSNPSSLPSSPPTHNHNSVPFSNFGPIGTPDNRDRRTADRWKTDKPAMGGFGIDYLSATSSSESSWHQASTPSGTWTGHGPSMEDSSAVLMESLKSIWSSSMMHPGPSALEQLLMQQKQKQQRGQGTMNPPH
# Sequence of UniProt O95347 (O95347 whole entry, looked up): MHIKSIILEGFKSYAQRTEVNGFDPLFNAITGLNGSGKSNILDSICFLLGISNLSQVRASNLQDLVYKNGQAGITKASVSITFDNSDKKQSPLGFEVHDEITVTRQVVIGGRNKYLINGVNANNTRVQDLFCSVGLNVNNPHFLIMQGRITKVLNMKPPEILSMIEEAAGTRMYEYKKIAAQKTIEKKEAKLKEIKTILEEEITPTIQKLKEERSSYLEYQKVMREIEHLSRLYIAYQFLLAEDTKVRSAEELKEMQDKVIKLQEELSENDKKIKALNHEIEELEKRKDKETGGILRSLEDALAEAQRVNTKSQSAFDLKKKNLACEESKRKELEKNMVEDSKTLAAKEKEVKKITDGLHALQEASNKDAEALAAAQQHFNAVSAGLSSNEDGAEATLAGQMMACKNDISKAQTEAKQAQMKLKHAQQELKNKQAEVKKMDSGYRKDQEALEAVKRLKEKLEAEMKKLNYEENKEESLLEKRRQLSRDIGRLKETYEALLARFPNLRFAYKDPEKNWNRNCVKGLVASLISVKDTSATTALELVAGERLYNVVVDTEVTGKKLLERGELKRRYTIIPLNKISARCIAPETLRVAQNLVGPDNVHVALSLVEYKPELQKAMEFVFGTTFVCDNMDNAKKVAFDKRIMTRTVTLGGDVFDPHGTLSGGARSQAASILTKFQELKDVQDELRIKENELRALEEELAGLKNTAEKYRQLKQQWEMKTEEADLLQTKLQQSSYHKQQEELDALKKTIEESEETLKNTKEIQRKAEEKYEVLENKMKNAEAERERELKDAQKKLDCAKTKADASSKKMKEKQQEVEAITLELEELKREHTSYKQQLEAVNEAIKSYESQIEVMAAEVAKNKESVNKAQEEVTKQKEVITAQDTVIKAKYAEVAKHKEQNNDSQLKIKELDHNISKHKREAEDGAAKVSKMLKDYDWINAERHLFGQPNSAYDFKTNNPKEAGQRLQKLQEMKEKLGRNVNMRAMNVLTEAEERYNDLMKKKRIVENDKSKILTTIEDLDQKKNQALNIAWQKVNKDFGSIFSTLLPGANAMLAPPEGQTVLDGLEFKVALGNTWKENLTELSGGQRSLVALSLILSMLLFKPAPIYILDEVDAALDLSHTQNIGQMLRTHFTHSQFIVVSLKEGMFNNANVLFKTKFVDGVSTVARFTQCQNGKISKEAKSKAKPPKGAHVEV
# Sequence of UniProt Q9H2V7 (Q9H2V7 whole entry, looked up): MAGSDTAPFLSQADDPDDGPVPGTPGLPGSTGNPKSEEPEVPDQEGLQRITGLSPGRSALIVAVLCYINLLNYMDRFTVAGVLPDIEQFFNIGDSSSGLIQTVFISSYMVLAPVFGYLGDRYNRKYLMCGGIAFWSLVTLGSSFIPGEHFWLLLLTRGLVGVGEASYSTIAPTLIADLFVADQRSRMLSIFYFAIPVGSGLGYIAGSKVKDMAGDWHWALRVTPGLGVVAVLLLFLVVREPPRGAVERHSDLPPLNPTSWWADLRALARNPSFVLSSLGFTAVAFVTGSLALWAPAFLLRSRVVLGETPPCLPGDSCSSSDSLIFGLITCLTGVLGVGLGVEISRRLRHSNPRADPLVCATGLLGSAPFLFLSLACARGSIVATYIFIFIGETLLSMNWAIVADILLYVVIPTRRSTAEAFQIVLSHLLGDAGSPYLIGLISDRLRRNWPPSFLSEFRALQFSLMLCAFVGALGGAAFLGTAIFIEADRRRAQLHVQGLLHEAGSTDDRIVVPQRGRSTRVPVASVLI
# Sequence of UniProt P31947 (P31947 whole entry, looked up): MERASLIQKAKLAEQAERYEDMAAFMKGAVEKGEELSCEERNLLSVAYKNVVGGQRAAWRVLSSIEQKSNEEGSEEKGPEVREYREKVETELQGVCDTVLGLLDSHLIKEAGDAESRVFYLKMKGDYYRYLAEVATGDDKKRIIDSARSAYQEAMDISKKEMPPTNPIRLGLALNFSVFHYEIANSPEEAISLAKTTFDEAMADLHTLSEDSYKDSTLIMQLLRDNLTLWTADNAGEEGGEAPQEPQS
row,Target,log2 fold change
1,SPNS1 (UniProt Q9H2V7),-0.022
2,SRM (UniProt P19623),-0.029
3,STOML2 (UniProt Q9UJZ1),0.129
4,SFN (UniProt P31947),0.107
5,SMC1B isoform 3 (UniProt Q8NDV3),0.068
6,STK24 (UniProt B4DR80),0.029
7,STAU1 (UniProt O95793),-0.035
8,SPATS2 (UniProt Q86XZ4),-0.507 (active)
9,SMC4 (UniProt Q9NTJ3),-0.296 (active)
10,STK38 (UniProt Q15208),-0.424 (active)
11,SMG6 (UniProt Q86US8),-0.3 (active)
12,SMARCA4 (UniProt P51532),-0.246 (active)
13,SSBP3 (UniProt Q9BWW4),0.061
14,STAT2 (UniProt P52630),-0.254 (active)
15,STUB1 (UniProt Q9UNE7),-0.33 (active)
16,SHKBP1 (UniProt Q8TBC3),-0.069
17,SSB (UniProt P05455),0.081

row,Target,log2 fold change
1,SMG7 (UniProt Q92540),-0.053
2,SMG1 (UniProt Q96Q15),-0.348 (active)
3,SRRT (UniProt Q9BXP5),-0.373 (active)
4,SHC1 isoform 6 (UniProt P29353),0.025
5,SH3BGRL2 (UniProt Q9UJC5),0.153
6,SP1 (UniProt P08047),-0.376 (active)
7,SHCBP1 (UniProt Q8NEM2),-0.37 (active)
8,SH3BP5L (UniProt Q7L8J4),-0.025
9,SYNRG (UniProt Q9UMZ2),-0.002
10,STK26 (UniProt Q9P289),-0.032
11,SMC2 (UniProt O95347),-0.308 (active)
12,SLC11A2 isoform 3 (UniProt P49281),0
13,SYF2 (UniProt O95926),0.092
14,SMC6 (UniProt Q96SB8),-0.245 (active)
15,SLC29A2 (UniProt Q14542),0.139
16,SNAP23 (UniProt O00161),0.052

# From the supplement of paper PMC10849652
